Screening data: PubChem BioAssay, NMMLSC
Rac1 act GTP bind: GTP binding modulators of activated mutant Rac1, primary screen, biochemical, bead-based flow cytometry, multiplex, fluorescent GTP. percent activity (GTP binding), % at 10 µM. 190,000 tested, 0.11% active. GST-Rac1 activated beads; actives lie on both sides; 100% means binding = to untreated wells. Ras-related C3 botulinum toxin substrate 1 (Homo sapiens), P63000. AID 764, 2007;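 active = GTP binding at least 20 percentage points away from the 100% baseline, in either direction, so actives lie on both sides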
Rab7 wt modul: modulators of GTP binding to Rab7, primary screen, biochemical, wildtype, multiplex bead flow cytometry; 190,000 tested, 0.055% active; AID 758, 2007; GST-Rab7 beads, fluorescent GTP binding; actives lie on both sides; untreated = 100%, excess cold GTP = 0%; Rab7 GTPase wild type (dog), Bodipy-FL-GTP binding; GTP binding activity (percent of control), % at 10 µM;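 active = fluorescent GTP binding to Rab7 beads changed by at least 20 points from the 100% baseline, either direction, mostly lower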;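 note: median green fluorescence of bound Bodipy-FL-GTP per Rab7 bead population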
Rac1 wt modul: wildtype Rac1 GTP binding modulators, primary screen, biochemical, GST-Rac1 beads, flow cytometry, multiplex | fluorescent GTP binding; actives lie on both sides; 0 = cold GTP competed, 100 = untreated | 190,000 tested, 0.27% active | GTP binding activity (% of control), % at 10 µM | Ras-related C3 botulinum toxin substrate 1 (Homo sapiens), P63000;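 active = GTP binding activity at least 20 points away from the 100% control level, either lower or higher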
HRas wt GTP bind: modulators of GTP binding to HRas wildtype, primary screen, biochemical, bead-based flow cytometry, multiplex | GTPase HRas (Homo sapiens), P01112 | GST-Ras wt beads, Bodipy-FL-GTP binding; actives lie on both sides | GTP binding activity, % at 10 µM | 190,000 tested, 0.14% active | AID 759, 2007;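 active = GTP binding activity at least 20% away from the 100% baseline, either lowered as inhibitor or raised as activator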
Target sequence (P01112 whole entry, looked up): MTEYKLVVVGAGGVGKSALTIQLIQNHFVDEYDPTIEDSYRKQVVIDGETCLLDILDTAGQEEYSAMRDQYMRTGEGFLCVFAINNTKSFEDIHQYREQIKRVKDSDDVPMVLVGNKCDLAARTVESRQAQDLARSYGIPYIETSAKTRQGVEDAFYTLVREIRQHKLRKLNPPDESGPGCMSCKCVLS
Rab2A wt mod: modulators of GTP binding to Rab2A wildtype, primary screen, biochemical, dog, bead-based flow cytometry, multiplex | GTP binding activity, % at 10 µM | 190,000 tested, 0.19% active | Ras-related protein Rab-2A (Canis lupus familiaris), P61105 | GST-Rab2 wt beads, Bodipy-GTP binding;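 active = GTP binding activity at least 20 points away from 100%, either lowered or raised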
Cdc42 wt: modulators of GTP binding to wildtype Cdc42, primary screen, biochemical, multiplex bead flow cytometry, Bodipy-GTP | Cell division control protein 42 homolog (Homo sapiens), P60953 | GST-Cdc42 beads; actives lie on both sides | percent activity (GTP binding), % at 10 µM | 190,000 tested, 0.2% active | AID 761, 2007;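 active = percent activity GTP binding at least 20 points away from the 100% baseline, either down as inhibitor or up as activator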;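 note: median bead fluorescence of bound Bodipy-FL-GTP at 100 nM; below 100% means less GTP binding so inhibitor and above means activator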
Target sequence (P60953 whole entry, looked up): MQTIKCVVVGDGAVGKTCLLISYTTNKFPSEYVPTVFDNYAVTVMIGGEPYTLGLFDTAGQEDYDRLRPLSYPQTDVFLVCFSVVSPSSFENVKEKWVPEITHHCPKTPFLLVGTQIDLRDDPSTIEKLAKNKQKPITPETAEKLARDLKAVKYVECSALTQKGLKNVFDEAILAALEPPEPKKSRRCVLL
A number is an active result; i = inactive; [ ] = dose if it differs, or a comment. A selection: hits, their analogues and other compounds. The true share with any hit is near 0.38%.

SMILES	Rac1 act GTP bind	Rab7 wt modul	Rac1 wt modul	HRas wt GTP bind	Rab2A wt mod	Cdc42 wt
CCOC(=O)c1cccc(-n2c(-c3ccc(OC)cc3)nc3nc4ccccc4nc32)c1	i	i	i	i	i	i
CCOc1ccccc1NC(=O)CSc1nnc2ccc(-c3ccncc3)nn12	i	i	i	i	i	i
O=C(O)C1C2C=CC(C2)C1C(=O)N1CCOCC1 (stereo unspecified)	37	22	33	43	36	39
COc1cc2[nH]c(=S)nc(NCCc3ccc(S(N)(=O)=O)cc3)c2cc1OC	61	i	40	35	37	32
O=C(Nn1c(O)c(C=C2N=c3ccccc3=N2)sc1=S)c1ccc(Cl)cc1	i	i	i	i	i	i
O=C(CSc1ccc2nnc(-c3ccccn3)n2n1)Nc1nccs1	73	i	54	68	62	65
CC(NCC(O)COCCC12CC3CC(CC(C3)C1)C2)c1ccccc1 (stereo unspecified)	i	i	i	i	i	i
Cc1cc(NC(=O)c2cccc(C(=O)Nc3cc(C)on3)n2)no1	i	i	i	i	i	79.0
CCOc1ccc(NC(=O)C(Cc2ccccc2)N2C(=O)c3cccc4cccc(c34)C2=O)cc1 (stereo unspecified)	i	i	i	i	i	i
N#CCc1c(C#N)c(N)nc(N2CCN(C=O)CC2)c1C#N	i	i	73	79	77	78
O=C(/C=C/c1ccccc1)NC(NC(=S)Nc1cccc(O)c1)C(Cl)(Cl)Cl (stereo unspecified)	i	i	i	i	i	i
c1ccc(CN2CCN(CCOCCOc3cccc4ccccc34)CC2)cc1	i	i	i	i	78.0	i
Cc1nn(-c2ccccc2)c2sc(-c3nnc(SCC(=O)O)o3)cc12	i	i	i	i	i	i
CSc1c(CC(=O)Nc2ccc(F)cc2)n(Cc2ccccc2)c2ccccc12	i	i	i	i	i	i
Nc1[nH]n2c(=O)cc(-c3ccccc3)nc2c1N=Nc1ccccc1	i	i	i	i	i	i
COc1ccc(CCNC(=O)c2ccc(CNc3nc(=S)[nH]c4ccccc34)cc2)cc1OC	i	i	i	i	i	i
COc1ccc(-c2nnc3ccc(SCC(=O)Nc4cc(C)on4)nn23)cc1OC	i	i	i	i	i	i
O=C(C#Cc1ccccc1)c1cccc([N+](=O)[O-])c1	71.0	i	i	i	i	74.0
N#CCCN(C(=O)COc1ccc(Cl)cc1Cl)c1ccccc1	i	i	i	i	i	i
O=C(COC(=O)/C=C/c1cccs1)Nc1ccc2ccccc2c1	76.0	i	74.0	i	76.0	73.0
c1ccc(-c2csc3ncnc(NCCCN4CCOCC4)c23)cc1	i	i	i	i	i	i
CCC(=O)c1ccc(OCC(=O)O)c(OC)c1	i	i	122.0[activator]	i	i	i
O=C(COC(=O)/C=C/c1cccs1)Nc1ccccc1Cl	i	i	i	i	i	i
CCCc1cc(NCc2ccccn2)n2c(nc3ccccc32)c1C#N	i	i	75	i	i	i
CCOC(=O)c1c2c3c(cccc3[nH]c1=O)C(=O)c1ccccc1-2	i	i	76	66	65	63
CN(Cc1ccc2nonc2c1)Cc1nc(CC2CC2)no1	i	i	i	i	i	i
O=C(O)CC(NC(=O)C1c2ccccc2Oc2ccccc21)c1ccc(Cl)cc1 (stereo unspecified)	i	i	i	i	i	i
COCCNc1nnnc2c1sc1nc(N3CCOCC3)c3c(c12)CCCC3	i	i	73	i	i	i
